# PERK inhibitor: inhibitors of human PERK kinase; CHO PERK-DD fusion, SEAP luminescence translation reporter; inhibition, % at 5.6 µM; actives 0.17% (n = 220,000);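 active = inhibition above the mean inhibition of all tested compounds plus 3 SD, set separately per screening campaign, cut at about 2.9% in these data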;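 also: PERK kinase domain activated by AP20187 dimerizer at 100 nM; 0% = DMSO with dimerizer and 100% = rapamycin at 8.4 µM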
# eIF4H inh: inhibitors of RNA binding by human eIF4H; Q15056; inhibition, % at 35 µM; eIF4H fluorescence polarization binding assay; actives 0.94% (n = 290,000);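 also: calls also rest on retests at 20 µM and on dose response follow-up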
# eIF4E-4G inh: eIF4E/eIF4G interaction inhibition in translation initiation | P63073+Q04637 | TR-FRET eIF4E-eIF4GI(517-606) binding, 2 h | inhibition, % at 21.7 µM | actives 0.37% (n = 220,000) | AID 782;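 active = inhibition above about 30%, limit read from the data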;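 also: 0% = full FRET control wells and 100% = background wells lacking eIF4GI fragment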
# PABP1 MLLE inh: inhibitors of microRNA-mediated deadenylation, human PABP1 MLLE binding. GST-MLLE / FITC-PAM2 fluorescence polarization. P11940. inhibition, % at 20 µM. actives 0.36% (n = 360,000); in the data active = inhibition above about 35%, passing the limit was not always enough;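 also: plate controls were DMSO wells with GST-MLLE for no effect and wells lacking GST-MLLE protein for full effect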
# PABP polyA inh: PABP-poly(A) binding inhibition. inhibition, % at 35 µM. AID 2014. P11940. actives 1% (n = 290,000). PABP-poly(A) RNA binding, fluorescence polarization;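 also: calls also rest on retests at 20 µM and on dose response follow-up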
# Starred values were filed as active, the others as inactive; ? = inconclusive; . = no result shown; + = active, no number; [ ] = remark or other dose. This is a sample that favours compounds with a hit; in the whole collection about 1.6% have one here. Unless noted, no rule for the calls is given here.
SMILES,PERK inhibitor,eIF4H inh,eIF4E-4G inh,PABP1 MLLE inh,PABP polyA inh
CC(C)N(Cc1cc2ccccc2[nH]c1=O)C(=O)C1CCCCC1,0.7,-10.6,3.2,-3.1,-5.0
CCOc1ccccc1N(C(=O)c1snc(C(N)=O)c1N)C(C(=O)NC1CCCC1)c1cccs1 (stereo not drawn),.,-5.2,.,59.2*,2.8
COc1cc(NC(=O)c2cccs2)c(C(=O)OCC(=O)NCc2ccco2)cc1OC,-0.7,89.4*,-8.9,-24.4,61.6*
O=C(/C=C/c1cccc([N+](=O)[O-])c1)Nc1ccc(NC(=O)c2cccs2)cc1,1.7,23.5,10.9,6.9,50.3*
Cc1ccc(CNC(=O)c2ccc(Br)o2)cc1,2.0,16.1,-5.6,-5.8,6.2
Cc1sc2nc(CSc3nc4ccccc4c(=O)n3CCCN3CCOCC3)[nH]c(=O)c2c1C,-1.3,?,-20.4,-75.4,122.4*
O=C(NC1CCCc2c1cnn2-c1cc(F)cc(F)c1)c1ccccn1 (stereo not drawn),.,-1.2,.,-3.5,-7.4
O=C(Nc1ccccc1N1CCOCC1)c1ccccc1NS(=O)(=O)c1ccc(F)cc1,-0.3,9.6,-0.1,5.5,7.4
COc1cc(CN2CCC(C)CC2)ccc1OCc1ccccc1,.,9.9,.,4.4,-1.8
COc1ccc(N2C(=O)CC(C#N)=C2N)cc1,0.2,1.7,-2.1,5.7,-1.6
Cc1ccccc1NC(=O)c1sc(Cl)nc1-c1ccccc1,-0.3,-2.8,2.1,2.9,-4.3
CC(=O)Nc1ccc(S(=O)(=O)Nc2nnc(CC(C)(C)C)s2)cc1,-1.0,-0.6,1.4,42.8*,4.7
COc1ccc(CN2C=C3C(=O)C(C)(OC(=O)C4CCCC4)C(=O)C=C3C=C2c2ccsc2)cc1 (stereo not drawn),.,23.2,-9.0,-8.7,20.0
N=C(N)SCP(=O)(c1ccccc1)c1ccccc1,1.4,5.8,-12.7,37.9*,-4.8
CC1=CC(=C2C(=O)c3ccccc3C2=O)C=C(C)N1C,-1.1,-0.5,-3.0,-3.1,2.4
Cc1nnc(N2C(=O)c3cccc4cccc(c34)C2=O)s1,-0.2,-1.7,-24.3,0.0,-6.5
CCOC(=O)c1[nH]c2c(c1C)C(=O)CC(c1ccco1)C2 (stereo not drawn),1.5,99.3*,7.9,-13.8,8.4*
CC1=C(C(=O)OCc2ccc3c(c2)OCO3)C(c2ccccc2OCc2ccccc2)NC(=O)N1 (stereo not drawn),-3.2,7.8,-22.4,8.1,-2.8
O=C1CC(c2ccc(O)c(O)c2)Oc2c1ccc(O)c2O (stereo not drawn),.,94.3*,6.5,-10.2,53.4*
CCC(=O)Nc1ccc(C(=O)Nc2cccnc2)cc1,0.8,51.9*,-3.8,-11.8,98.3*
Cc1nc(NC(=O)CSc2nnc(-c3ccncc3)n2C)sc1C,.,-0.8,.,8.9,-8.0
CCc1nc2ccc(C(=O)N3CCN(c4ccccc4)CC3)cc2nc1CC,.,-9.1,.,-10.8,-7.5
O=C(/C=C/c1ccco1)NC(=S)Nc1cc(C(F)(F)F)ccc1N1CCOCC1,0.3,78.8,-4.5,-4.4,+
CCN1CCN(C(=O)CN2C(=O)COc3ccc(S(=O)(=O)N4CCOCC4)cc32)CC1,.,8.5,.,11.0,3.2
COC(=O)CC1C(=O)NCCN1C(=O)Nc1ccc(Cl)cc1 (stereo not drawn),1.0,-7.8,-0.3,5.4,-8.7
SMILES,PERK inhibitor,eIF4H inh,eIF4E-4G inh,PABP1 MLLE inh,PABP polyA inh
COc1ccccc1N(C(C)=O)C1=C(Cl)C(=O)c2ccccc2C1=O,.,.,.,39.4*,.
Cc1ccc(C(=O)Nc2nc3ccccc3c(=O)s2)cc1,1.7,4.3,5.8,46.0*,-8.0
CS(=O)(=O)C1=NN2C(=N)/C(=C\c3ccc(OC(=O)c4ccco4)cc3)C(=O)N=C2S1,.,-10.0,.,-13.6,9.1
Cc1c(-n2cccc2C=O)cccc1[N+](=O)[O-],0.6,-6.5,86.4*,1.2,-0.3
O=c1cc(-c2ccc([N+](=O)[O-])cc2)nc2cc(-c3ccc(F)cc3)[nH]n12,0.7,63.0,13.1,8.4,+
O=c1c(-c2ccccc2)n[nH]c2ccccc12,0.9,-5.3,3.4,-5.9,-3.2
N#C/C(=C\c1cccnc1)C(=O)Nc1ccccc1[N+](=O)[O-],.,66.5*,.,-21.5,55.3*
Cn1nc(C(C)(C)C)cc1C(=O)O,1.5,-10.4,3.4,8.4,-6.6
Cc1ccc(C#N)c(SCc2ccccc2[N+](=O)[O-])n1,-1.1,-6.7,-4.1,11.9,8.9
Cc1ccc(NC(=O)C2C3CCC(O3)C2C(=O)O)cc1C (stereo not drawn),.,8.9,.,-12.3,9.4
CCC(C(=O)N1CCN(S(=O)(=O)c2ccc(F)cc2)CC1)c1ccccc1 (stereo not drawn),.,.,.,-2.8,.
O=C(O)c1cccc(Cn2c(Cl)c(/C=N/NC(=O)c3cc4ccccc4cc3O)sc2=O)c1,1.0,102.4*,6.2,-118.2,81.5*
CN(C)c1nc(-c2cn(CCC#N)c3ccccc23)cs1,.,17.6,.,48.8*,39.0
O=C(CCc1ccc(S(=O)(=O)N2CCOCC2)cc1)N/N=C/c1ccc(F)cc1F,-0.2,-6.3,-1.3,-0.3,-1.9
CC(=O)c1c(C(=O)O)[nH]c(C(=O)O)c1C,1.4,6.1,4.7,-6.1,-7.2
COc1ccc(N2C(=O)CC(SCCc3nc4ccccc4[nH]3)C2=O)cc1 (stereo not drawn),0.7,-10.5,5.8,40.4*,-10.2
CC(C)Cc1nnc(NC(=O)Cc2cccs2)s1,0.2,73.7*,29.9,-58.3,55.3*
COc1ccc(OCCCC(=O)Nc2nncs2)cc1,0.7,1.8,-0.3,-1.2,0.4
O=C1/C(=C\c2ccco2)SC(=S)N1c1ccc(O)cc1,1.4,81.1*,-2.0,24.7,2.9
Cc1cnc(NC(=O)c2ccc(-c3nc4ccccc4s3)o2)s1,-0.8,-2.5,59.1*[fluorescence artefact?],-33.9,8.3
CC(C)n1nc(C(=O)Oc2cc(Cl)ccc2Cl)c2ccccc2c1=O,0.2,-7.3,1.6,5.5,0.2
CCOc1ccccc1OCC(=O)Nc1cc(C)on1,.,.,.,2.5,.
COCCn1c(COc2cccc(OC)c2)nnc1SCC(=O)N1CCOCC1,0.0,0.0,1.1,-22.4,-12.1
S=c1[nH]nc(COc2ccccc2)n1/N=C/C=C/c1ccco1,2.0,81.4*,-1.7,-54.1,67.7*
CC(C)Oc1ccc(C(=O)NC2=NCCS2)cc1,1.7,-3.3,2.9,39.7*,8.5
Nc1nnc(CC(=O)N/N=C/c2cc([N+](=O)[O-])cc(Br)c2O)s1,0.1,85.9*,-2.0,-86.3,46.6*
